PubChem BioAssay (NCI)
The panel holds about 79,000 compounds, 15% with a hit somewhere; the sample as a whole holds those more often. A number with no mark means an inactive call. Cut-off read from the data, not from the text of the source: active = growth inhibition above about 70%; inactive = the rest.

Test: NCI Yeast Anticancer Drug Screen. Data for the cln2 rad14 strain (AID 165);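 note: 0% = growth equal to vehicle treated cultures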
Details: S. cerevisiae cln2 rad14 strain, at 50.0 µM, active compounds read high
In short: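 Growth of compound-exposed yeast (cln2 rad14 genotype) measured and expressed as inhibition relative to vehicle.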

Structure (SMILES) | growth inhibition
Cc1[nH]c(=O)nc(N/N=C/c2ccc(Cl)cc2)c1C(=O)Nc1ccc(Cl)cc1 | 1.65%
O=c1cc(-c2ccccc2)oc2c1ccc1c(O)cccc12 | 21.5%
Cc1cc(N=[N+]=[N-])c2cc3c(cc2n1)OCO3 | -39%
CC(C)CC(NC(=O)OC(C)(C)C)C(=O)O (stereo not given) | 14.6%
CC1=CC(=O)N2CCN=C2S1 | -20.6%
CC(=O)NC(C)(C)C1CCC(C)CC1 (stereo not given) | 8.05%
CC1=CC(C)(C)N=C2SC(c3ccc(N)cc3)=NN12 | 5.9%
NCCCc1ccc(C(=O)O)cc1 | -40.2%
CC(=O)OCC1OC(n2cc(F)c(=O)[nH]c2=O)C(OC(C)=O)C1OC(C)=O (stereo not given) | 43.2%
O=c1c(-c2ccccc2)nc2ccccc2n1CC1CCCN2CCCC[C@H]12 (stereo not given in full) | -38.9%
CCN(C(=O)c1ccc([N+](=O)[O-])cc1)C(c1ccccc1)P(=O)(c1ccccc1)c1ccccc1 (stereo not given) | -37%
Cc1cccc(-c2c3ccccc3cc3c2ccc2ccccc23)c1 | -13.8%
O=C(Cc1ccc(Cl)cc1)c1ccccc1Cl | 1.7%
O=C1OC(=O)C2C3C=CC(CC3)C12 (stereo not given) | -65%
CCN(CC)Cc1cc(Oc2ccc(O)c(CN(CC)CC)c2)ccc1O | -22.7%
O=[N+]([O-])/C=C/c1cn(CCCCCn2cc(/C=C/[N+](=O)[O-])c3ccccc32)c2ccccc12 | -7.65%
CC1CN(N)C(=O)O1 (stereo not given) | 2.9%
O=C1CC(NC(=O)C(F)(F)F)c2c(Br)sc(N3CCNCC3)c21 (stereo not given) | -2.2%
COC(=O)C1(Cc2ccccc2)Cc2ccccc2C1 | 20.2%
CCOC(=O)NN(C(=O)OCC)c1c(NN)n(C)c(=O)n(C)c1=O | -10.4%

Structure (SMILES) | growth inhibition
Cc1ccc(NC2=CC(=O)c3ccccc3C2=O)cc1 | -26.9%
COc1cc2cc[n+]3c(C)c4ccc(OC)c(OC)c4cc3c2cc1OC (tested in a mixture with another compound) | -10.8%
O=C(O)c1ccccc1NCn1c(=S)sc2ccccc21 | 5.5%
COC(=O)Nc1nc2ccc(SC)cc2c(=O)[nH]1 | 6.45%
O=Cc1ccccc1Cl | -15.2%
O=S(=O)(Nc1c(Cl)c(Cl)c(NS(=O)(=O)c2ccccc2)c(Cl)c1Cl)c1ccccc1 | -5.6%
CCCCCCCCOC(=O)Nc1ccc(S(=O)(=O)CC)cc1 | -31.9%
COC(=O)CC1NC(=O)[C@]1(C)[C@H](C)O (stereo not given in full) | -14.3%
O=C1N=C(C=c2ccc(=Cc3[nH]c(=O)[nH]c3O)cc2)C(=O)N1 | 13.9%
CCC1CN2CCc3cc(OC)c(OC)cc3C2CC1CC1c2cc(OC)c(OC)cc2CCN1C(=O)C1CCCN1 (stereo not given) | 6.85%
Nc1ccc(C(=O)O)cc1O | 20.4%
CCCCCCN(C(=O)Oc1ccccc1)C(C#N)c1ccccc1 (stereo not given) | -14.7%
Nc1ccc(-c2ccccc2)cc1[N+](=O)[O-] | -23.2%
Nc1cccnc1NCC(O)c1ccccc1 (stereo not given) | -12.6%
CC(=O)NC1CC2c3ccccc3C1([N+](=O)[O-])c1ccccc12 (stereo not given) | 6.45%
CCC/C=N/NC(=O)CCCCCCCCCCCCCCCCC | -8.2%
O=C(Nc1ccccc1)OC1C(OC(=O)c2ccccc2)OC(COC(=O)c2ccccc2)C1OC(=O)c1ccccc1 (stereo not given) | -0.85%
CC(=O)OCC1COC(C2CC=CCC2C)O1 (stereo not given) | 4.05%
CC(C)=CCC/C(C)=C/CN | -17.6%
CN(C)C(=O)C1Cc2ccccc2CC1C(=O)N(C)C (stereo not given) | -21.5%
